Measured values: PubChem BioAssay (NCI)
“And” between values parts separate entries of the source, which are not always exact repeats. Identical values can stand only once. This is part of a sample that, as a whole, favours compounds with a hit. Of some 83,000 tested, about 20% had one in any assay.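 Cells were grown in 96-well plates and exposed to the test compound at a single concentration for 48 hours; results are reported as percent growth, with values below 10 considered active.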 The source made the active and inactive calls.

System: TK-10 renal
Assay: NCI-60 one-dose screen, 48 h (100 = growth as untreated, 0 = no growth, -100 = all killed)
Conditions: 10 µM unless noted

SMILES | growth
Oc1ccc(/C=C/c2cc(O)cc3c2C(c2cc(O)cc(O)c2)C(c2ccc(O)c(O)c2)O3)cc1 (stereo not drawn) | -15.5% [100 µM] (active) and -12.5% [100 µM] (active)
Cc1cc2c3c(nc4ccccc42)C(=O)c2cccnc2-c3n1 | -10.8% [100 µM] (active) and -100% [100 µM] (active)
CCOc1cc2c(cc1O)C(=O)C[C@@H]1[C@@H]2CC[C@]2(C)[C@@H](O)CC[C@@H]12 | 38.8% [100 µM] (inactive) and -2.4% [100 µM] (active)
NC1=NN(c2ccccc2)C2(c3ccncc3C(=O)O)C1C(N)=NN2c1ccccc1 (stereo not drawn) | 106% [100 µM] (inactive) and 9.31% [100 µM] (active)
CCCCOC(=O)C1CN2C(=NC1(C(F)(F)F)C(F)(F)F)Sc1ccccc12 (stereo not drawn) | 33.3% [100 µM] (inactive) and 71.4% [100 µM] (inactive)
CCOC(=O)C1(C#N)C(=O)c2cc[n+](CC[n+]3ccc4c(c3)C(=O)C(C#N)(C(=O)OCC)C4=O)cc2C1=O (stereo not drawn) | 141% [100 µM] (inactive) and 101% [100 µM] (inactive)
CN(C)CCNc1ccc(NCC[N+](C)(C)Cc2ccc([N+](=O)[O-])cc2)c2c1C(=O)c1ccccc1C2=O | 36.4% [25 µM] (inactive) and 2.65% [25 µM] (active)
Cc1cc(N2CCCC2)c([N+](=O)[O-])cc1[N+](=O)[O-] | 89.8% [100 µM] (inactive) and 75.9% [100 µM] (inactive)
CC(=O)Nc1c(C)cc2c(nc3n2CCC3OC(C)=O)c1[N+](=O)[O-] (stereo not drawn) | 120% [100 µM] (inactive) and 104% [100 µM] (inactive)
CC(=O)c1cc2c(s1)C(=O)c1scc(C(C)=O)c1C2=O | -9.55% [100 µM] (active) and -86% [100 µM] (active)
Cc1c2c(c(O)c3c(O)cccc13)C(=O)C1(O)C(O)=C(C(=O)NCNc3ccc(C(N)=O)cn3)C(=O)C(N(C)C)C1C2 (stereo not drawn) | -70% [100 µM] (active) and -74.7% [100 µM] (active)
CC(=O)c1cc2c(s1)C(=O)c1ccsc1C2=O | -38.1% [100 µM] (active) and -100% [100 µM] (active)
CC1=CCC2C3(C)CCC2(C(C)C)C1C3 (stereo not drawn) (tested in a mixture with another compound) | 17.7% [100 µM] (inactive) and -89.5% [100 µM] (active)
